About 3,300 (1%) of roughly 320,000 compounds were called active.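 How the source made its calls: active means every valid replicate shows activation above 250% relative to neutral control wells; inactive means the rest, any valid replicate at or below 250%.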 The list comes from a sample in which actives are over-represented; it also holds similar structures and randomly drawn compounds.
Assay: restored growth of temperature-sensitive Mot1-301 yeast – S. cerevisiae, ATP luminescence, 38.5C, SUMOylation pathway inhibitor project, primary screen (AID 2716);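 further: OY570 slx delta 5 strain wells were the positive control but not used for scaling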
Details: S. cerevisiae Mot1-301 growth rescue, at 18.8 µM, hits give high values, percent above DMSO median, 100 means doubled

Growth rescue, active:
NC(=O)c1cc(S(=O)(=O)N2CCCC2)ccc1OCc1ccc(F)cc1 359%
CCCCCCOc1ccc(OC(=O)c2cccnc2)cc1 329%
CCCCC(=O)N/N=C(\C)CC(=O)Nc1cc(Cl)ccc1OC 1520%
O=C1CC2(CCN(C(=O)COc3ccc(F)cc3)CC2)Oc2ccccc21 269%
Cc1sc2ncnc(Sc3nc4ccccc4s3)c2c1C 512%
COC(=O)c1sccc1NC(=O)CC1C(=O)NCCN1C(=O)Nc1ccc(F)cc1F (stereo unspecified) 848%
COc1ccc(OCCC(=O)c2ccc(OC)cc2)cc1 614%
Cc1ccc(NC(=O)N2CCC(O)(c3cccnc3)CC2)cc1 356%
CCC(CC)C(=O)Nc1ccc(S(=O)(=O)Nc2nccs2)cc1 441%
CCC(C)[C@H]1COCCS(=O)(=O)N1Cc1ccc(C)cc1 (stereo partly specified) 881%
O=C(NC1CCCCC1)c1ccc2c(=O)n(CC3CCCO3)c(=O)[nH]c2c1 (stereo unspecified) 2310%
CN(C)c1nc(=Nc2cccc(Cl)c2)ss1 331%
C=CCC(NCCCO)c1cccc(OC)c1OC (stereo unspecified) 1100%
COc1ccccc1N1CCN(C(=O)C(=O)N/N=C/c2ccccc2F)CC1 490%
Cc1ccc(S(=O)(=O)CCC(=O)OCC(=O)N(C)C2CCS(=O)(=O)C2)cc1 (stereo unspecified) 366%
Cc1ccc(S(=O)(=O)NC2CCCCCC2)cc1 297%
CN(NC(=O)c1ccccc1F)c1nc(C(F)(F)F)nc2ccccc12 658%

Growth rescue, inactive:
Cc1ccc2[nH]c(=O)c(CC(=O)O)c(-c3ccccc3)c2c1 -1.66%
CCC(CO)Oc1cc(NCc2ccccc2)c2ncn(C3CCCC3)c2c1 (stereo unspecified) 9.9%
COC(=O)C1C(=O)CC(C)(O)C(C(=O)OC)C1c1ccc2c(c1)OCO2 (stereo unspecified) -11.2%
COC(=O)Cc1ccc(OC(=O)C2CCN(S(=O)(=O)c3ccc(OC)c(OC)c3)CC2)cc1 -14.9%
COc1ccc(OCc2cn3c(C)cc(C)nc3n2)cc1 1.72%
Cc1ccc(-c2cn3cc([N+](=O)[O-])ccc3n2)cc1 25%
Cc1ccc(-n2c(SCC(=O)Nc3ccc4c(c3)OCO4)nnc2-c2ccoc2C)cc1 -1.21%
COc1ccc(CNCCCO)cc1OC -14.2%
COC(=O)CCCC1=CC2=CC(=O)C(C)(OC(=O)c3cccs3)C(=O)C2=CN1CC(C)C (stereo unspecified) 13.6%
COc1ccc(CCN2C(=O)N(c3ccc(OC)cc3)C(=O)C2CC(=O)Nc2ccc(OC)cc2)cc1 (stereo unspecified) -12.2%
CN1CCN(S(=O)(=O)c2cccc(C(=O)Nc3cccc(S(N)(=O)=O)c3)c2)CC1 -8.57%
CSc1nc(N(C)NC(=O)c2cccc(C)c2)c2ccccc2n1 -1.55%
Cc1ccc(CN2CCCOCCS2(=O)=O)cc1 -17.5%
CC1Cc2ccccc2N1C(=O)CSc1nnc(-c2ccc(S(=O)(=O)N3CCCC3)cc2)n1C (stereo unspecified) -12%
COc1ccc(Cl)cc1NC(=O)Cn1nc(-c2ccc(C)cc2)n(C)c1=S 283%
COc1cccc(/C=N\Nc2nncc(-c3ccccc3)n2)c1 -1.53%
Cc1cccc(NC(=O)CCn2c(=O)oc3ccccc32)c1 -12.1%
Nc1c(-c2cccc(Cl)c2)cnn1-c1cccc([N+](=O)[O-])c1 0.816%
Cc1cc(C(F)(F)F)n2ncc(-c3ccccc3)c2n1 4.42%
O=C(NCC#CCSc1nnc(-c2cccc3ccccc23)o1)c1cccs1 -7.8%
CN(CCc1ccccc1)c1ccc([N+](=O)[O-])cn1 9.85%
COc1ccc(CCNC(=O)Cc2ccc(C)cc2)cc1OC 102%
COc1cc(OC)cc(C(=O)NCC(=O)OCC(=O)NC(C)CCc2ccccc2)c1 (stereo unspecified) -11.2%
Cc1ccc(-n2c(SCC(=O)Nc3ccc4c(c3)OCO4)nnc2-c2ccccn2)cc1 -3.71%
CCOC(=O)COc1ccc([N+](=O)[O-])cc1 319%
CCN(C(=O)CSc1nc(N)cc(=O)[nH]1)C1CCS(=O)(=O)C1 (stereo unspecified) 5.44%
Cc1ccc(C(C(=O)NC2CCCCC2)N(C(=O)c2csnn2)C2CC2)o1 (stereo unspecified) -6.5%
COc1ccc(NC(=O)Cn2c(-c3ccc(OC)cc3)cn(-c3ccc(C)cc3)c2=O)cc1 259%
O=C(CSc1nc2[nH]c(=O)[nH]c(=O)c2s1)Nc1cccc(F)c1 -17.9%
C[C@H](CO)N1C[C@H](C)[C@@H](CN(C)C(=O)NC2CCCCC2)Oc2ccc(NC(=O)c3ccncc3)cc2C1=O -1.03%
COC(=O)c1cccc(N(C(=O)CNC(=O)c2cccs2)C(C(=O)NCC2CCCO2)c2ccc(OC)c(OC)c2)c1 (stereo unspecified) -4.04%
Cc1ccc(NC(=O)CCNC(=O)c2ccc([N+](=O)[O-])cc2)cc1S(=O)(=O)N1CCOCC1 -3.52%
COc1ccc(CNC(=O)c2cc(C(=O)C3CC3)c[nH]2)cc1 -7.94%
COc1ccc(N(CC(=O)Nc2cccc3ccccc23)S(C)(=O)=O)c(OC)c1 9.81%
CCOC(=O)C1CCc2nc3ccccc3c(=O)n21 (stereo unspecified) 141%
Cn1c(N)c(C(=O)COC(=O)c2ccccc2NCc2ccco2)c(=O)n(C)c1=O 72.4%
COc1ccc(CCNC(=O)COC(=O)C2CC2C)cc1 (stereo unspecified) 4.29%
CCCCNC(=O)c1ccccc1NC(=O)c1ccccc1N(C)S(C)(=O)=O -4.15%
CCc1nccn1S(=O)(=O)c1cccc([N+](=O)[O-])c1 1.13%
O=C(COC(=O)c1ccc(F)cc1)NCCCc1ccccc1 -3.97%
COc1ccccc1NC(=O)COc1ccc(C(=O)OCC(=O)N(C(C)C)C(C)C)cc1OC 38.2%
COc1ccc(OC)c(CNC(=O)c2cc(=O)[nH]c3ccc(S(=O)(=O)N4CCCC4)cc23)c1 46.7%
O=C(NCCCN1CCOCC1)c1cn(-c2ccccc2)nc1-c1ccc(F)cc1 -27.9%
CN(/C(=N/S(=O)(=O)c1cccs1)c1ccccc1)c1ccc(O)cc1 313%
CC(C)(C)c1ccc(C(=O)NNC(=O)Cc2ccccc2)cc1 10.6%
COc1cc(C2C(C#N)=C(N)Oc3n[nH]c(-c4ccccn4)c32)cc(OC)c1OC (stereo unspecified) -11.1%
Fc1ccc2cnc(-c3ccccc3)cc2c1 110%
COCC(=O)Nc1cc(C(=O)OC)cc(C(=O)OC)c1 10%
CC(C)c1ccc(S(=O)(=O)NC2CCCC2)cc1 306%
CCn1cc(CN2CCN(CC(C)(C)C)C(CCO)C2)c2ccccc21 (stereo unspecified) 2.63%
O=C(c1cccnc1)N1CCN(S(=O)(=O)c2cccs2)CC1 -2.05%
O=C(OCC(=O)N1CCOCC1)c1ccc(N2CCOCC2)c([N+](=O)[O-])c1 15.5%
CC(C)N(C(=O)CSc1nc(COc2ccccc2)nc2ccccc12)C(C)C -2%
Cc1cc(C(=O)NNC(=O)c2ccccc2O)c(C)o1 -0.00731%
Cc1ccc2c(c1)N(CC(=O)N1CCOCC1)C(=O)CO2 4.76%
Oc1oc(-c2ccccc2Br)nc1/C=N/c1ccccn1 15.4%
COCC1CCN(C(=O)CCc2nnc(C3(c4ccc(Cl)cc4)CCC3)o2)C1 (stereo unspecified) -10.9%
CC(C)c1cc(C(=O)O)n[nH]1 -2.94%
COc1cccc(C(CC(=O)NCCN2CCOCC2)NS(=O)(=O)c2ccc(C)cc2)c1OC (stereo unspecified) -1.44%
CCC(C)(C)NC(=O)C(c1ccc(OC)cc1)N(C(=O)CCC(=O)Nc1cc(C)on1)c1ccc(OC)cc1OC (stereo unspecified) -19.3%
Cc1ccc(S(=O)(=O)N(C)C)cc1NC(=O)COC(=O)/C=C/c1cccs1 -3.27%
CCCc1cc(=O)oc2c(C)c(OCC(=O)N3CCC(C(=O)O)CC3)ccc12 10.4%
COc1ccc2c(CC(=O)NNC(=O)c3ccccc3F)coc2c1 9.24%
COc1cccc(CNC(=O)Cn2c(=O)oc3cc(S(=O)(=O)N4CCCCC4)ccc32)c1 4.01%
CC1CCCCN1CCCNc1ccc(C(CC(N)=O)NC(=O)c2ccccc2)cc1[N+](=O)[O-] (stereo unspecified) -18.3%
CCN(CCn1cccn1)C(=O)CC1C(=O)NCCN1Cc1cccc(OC)c1OC (stereo unspecified) -10.6%
O=C(O)C1C2C=CC(C2)C1C(=O)NCc1ccccc1 (stereo unspecified) -11%
O=C(CSc1nnc(-c2ccncc2)o1)Nc1cccc(Cl)c1 -11.5%
CC1CN(C(=S)Nc2cccc(F)c2)CC(C)O1 (stereo unspecified) -11.7%
CCc1cc(-c2nnc(SCC(=O)NC3CC3)n2C)cs1 -5.06%
O=C(NCc1ccco1)C(c1ccncc1)N(C(=O)Cn1nnc2ccccc21)c1ccccc1 (stereo unspecified) 5.81%
COC(=O)c1ccc(CSc2ccc3nnc(-c4ccccc4)n3n2)o1 -8.47%
CCc1cccc(NC(=O)C2CCCN(S(=O)(=O)c3ccc4[nH]c(=O)ccc4c3)C2)c1 (stereo unspecified) -9.11%
COc1ccccc1/C=C/C(=O)NC1CC2CCC1C2 (stereo unspecified) -19.4%

From PubChem BioAssay AID2716 (Broad Institute, 2010)
